The values that follow come from the supplement of paper PMC7411640.

The test deals with MDA-MB-468. Kind of test: phospho-S6 immunofluorescence (DAPI-normalised), per-plate z-score; higher = higher phospho-S6 signal (less pathway suppression). The conditions noted are these: 24 h. The procedure: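 GPCR-targeted compound library (MedChemExpress HY-L006) tested on MDA-MB-468 PTEN-null TNBC cells in 384-well plates at 0.1, 1 or 10 uM, combined with vehicle, GDC0941 450 nM or lapatinib 1 uM, for 24 h. Phospho-S6 (S240/244) immunofluorescence normalised to DAPI and expressed as a per-plate z-score; values are the mean of biological triplicates.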

For the molecule `Cc1ccc(-c2n[nH]c3c2C(c2cccc(O)c2)N(c2ccc(C(=O)O)cc2)C3=O)cc1` (stereo not given) (compound 10 µM), the “phospho-S6 immunofluorescence (z-score)” value by setting is: (co-treatment: GDC0941 450 nM) 0; (co-treatment: lapatinib 1 uM) 0.5; (co-treatment: vehicle) -0.12.
Turning to `O=c1[nH]c2ccccc2n1CCN1CCN(c2cccc(C(F)(F)F)c2)CC1` [Flibanserin] (compound 10 µM), the “phospho-S6 immunofluorescence (z-score)” value is -0.19 (co-treatment: GDC0941 450 nM), -0.04 (co-treatment: lapatinib 1 uM) and 0.48 (co-treatment: vehicle).
For `C[C@@H]1CCCN1CCc1cc2cc(-c3ccc(C#N)cc3)ccc2o1` (compound 10 µM), in that order: -3.3, -4.56 and -0.97.
As for `CN(C)CCc1c[nH]c2ccc(Cn3cncn3)cc12` [Rizatriptan (benzoate)] (compound 10 µM), the “phospho-S6 immunofluorescence (z-score)” value by setting is: (co-treatment: GDC0941 450 nM) -1.62; (co-treatment: lapatinib 1 uM) 0.19; (co-treatment: vehicle) -1.1.
Regarding `CN1CCC(=C2c3ccccc3CCn3c(C=O)cnc32)CC1` [Alcaftadine] (compound 10 µM), the “phospho-S6 immunofluorescence (z-score)” value was -0.88 (co-treatment: GDC0941 450 nM), 1.09 (co-treatment: lapatinib 1 uM) and -0.66 (co-treatment: vehicle).
Regarding `CCOC(=O)c1ccc(-n2cc(Cc3cnc(OCC)nc3)c(=O)nc2SCc2ccc(F)cc2)cc1` (compound 10 µM), the “phospho-S6 immunofluorescence (z-score)” value runs as follows: (co-treatment: GDC0941 450 nM) -3.26; (co-treatment: lapatinib 1 uM) -3.79; (co-treatment: vehicle) -4.85.
`Nc1nc(NCCc2ccc(O)cc2)nc2nc(-c3ccco3)nn12` (compound 10 µM): the “phospho-S6 immunofluorescence (z-score)” value is -1.88 (co-treatment: GDC0941 450 nM), 0.67 (co-treatment: lapatinib 1 uM) and 1.01 (co-treatment: vehicle).
On to `CCOc1ccccc1OCCN[C@H](C)Cc1ccc(OC)c(S(N)(=O)=O)c1` [Tamsulosin] (compound 10 µM), for which the “phospho-S6 immunofluorescence (z-score)” value is, setting by setting: (co-treatment: GDC0941 450 nM) -1.32; (co-treatment: lapatinib 1 uM) 0.1; (co-treatment: vehicle) -0.53.
As to `CCCCC(=O)N(Cc1ccc(-c2ccccc2-c2nnn[nH]2)cc1)[C@H](C(=O)O)C(C)C` [Valsartan] (compound 10 µM), the “phospho-S6 immunofluorescence (z-score)” value is, setting by setting: (co-treatment: GDC0941 450 nM) 0.04; (co-treatment: lapatinib 1 uM) 0.5; (co-treatment: vehicle) 0.13.
On to `CCC(=O)NCC[C@@H]1CCc2ccc3c(c21)CCO3` [Ramelteon] (compound 10 µM), for which the “phospho-S6 immunofluorescence (z-score)” value reads like this: (co-treatment: GDC0941 450 nM) -0.04; (co-treatment: lapatinib 1 uM) -0.4; (co-treatment: vehicle) 0.21.
